Shown are actives, neighbours in structure and some others; about 9.6% of the full set was active somewhere.
HCT116 PTEN-null: suppresses growth of cells with PTEN deletion. HCT116 PTEN-null viability, CellTiter-Glo, 60 h; hits give low values. viability, % at 10 µM. 140,000 tested, 1.2% active;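 active means viability at or below a set limit, 4 SD under the median of all tested compounds, cut at about 3.7% in these data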;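 further: PTEN knockout HCT116 line with beta catenin targeted HCT116 as companion control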
bCat KO growth: beta-catenin-lacking colon tumor cell growth suppression; HCT116 beta-catenin knockout viability, CellTiter-Glo, 60 h; hits give low values; viability, % at 10 µM; 140,000 tested, 1.5% active; AID 818;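 active means viability at or under a set limit, the compound median less 4 SD, cut at about 6% in these data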;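 further: 0% = Hyamine 1622 control at 20 µM and 100% = untreated cell control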
Lmaj promast: inhibitors of Leishmania major promastigote growth. Leishmania major promastigotes, resazurin fluorescence viability. 200,000 tested, 9% active. inhibition, % at 10 µM. AID 1063; in the data active means inhibition above about 50%;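 further: promastigotes grown with compound for 44 hours at 28 °C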
Ins promoter up: MIN6 insulin promoter up-regulation | MIN6 insulin promoter-GFP reporter, high-content imaging; hits give high values | z-score at 5 µM | 190,000 tested, 0.3% active | AID 1625;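 active means z-score above 3 at 5 µM with at least 500 cells counted in the well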
Insulin prom inh: TRM-6 insulin promoter activity inhibition. AID 1273. TRM-6 cells (human fetal islet line), insulin promoter-eGFP reporter, imaging; reporter expression induced with tamoxifen. 130,000 tested, 0.9% active. inhibition, % at 2 µM;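 active means inhibition above the mean plus 3 SD, with well images judged a real hit on visual review, cut at about 60% in these data, passing the limit was not always enough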
Autophagy HCS: alters autophagy in cells; MEF GFP-LC3 puncta imaging; test concentration mostly 10 µM; calls only at 10 µM (by protocol); 190,000 tested, 0.98% active;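 active means percentage of spot-positive cells more than 3 SD above its plate mean, without a fluorescence outlier flag or 80% toxicity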;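 further: spot-positive cell cutoff set from DMSO-treated cells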
Starred values were filed as active, the others as inactive; i = inactive; . = not tested or not shown; + = active, no number.

SMILES | HCT116 PTEN-null | bCat KO growth | Lmaj promast | Ins promoter up | Insulin prom inh | Autophagy HCS
CCN(CC)CCNC1=NCCn2c1cc1cc(OC)ccc12 | 45 | 50 | 96* | -0.11 | -48 | i
CN(C)CCCN(C(=O)c1ccc(S(=O)(=O)N(C)C)cc1)c1nc2cc3c(cc2s1)OCO3 | . | . | 10 | 0.84 | 37 | i
CC(=O)Nc1cccc(C(=O)OCc2ccccc2)c1 | 105 | 109 | 11 | 1.2 | -45 | i
COc1ccc(OC)c(C2CC(=O)c3c([nH]c(C(=O)OC(C)C)c3C)C2)c1 (centres undefined) | 15 | 14 | 10 | 0.53 | . | +
O=C(Cn1c(/C=C/c2ccccc2)nc2ccccc21)Nc1ccc(F)cc1 | 63 | 74 | 63* | 0.3 | . | i
Cc1nnc(SCCn2c(N3CC(C)CC(C)C3)nc3c2c(=O)n(C)c(=O)n3C)s1 (centres undefined) | 98 | 98 | -7 | 0.14 | -169 | i
Cc1ccc(-n2c(=O)c3c(n4cnnc24)-c2ccccc2CC32CCCCC2)cc1 | 83 | 92 | 96* | -0.47 | 14 | i
O=C(CN1CCN(c2ccc(F)cc2)CC1)N1CCOCC1 | 101 | 96 | -4 | -0.88 | -8 | i
CCCCCNc1nc(N2CCCC2)c2c(c1C#N)CCN(C)C2 | 54 | 56 | 56* | -1.1 | 18 | i
Cc1cc(N2CCCC2)ccc1/C=C1\NC(=S)N(C)C1=O | . | . | 7 | . | . | +
Cc1cc([N+](=O)[O-])cc(/C=N\NC(=O)C2COc3ccccc3O2)c1O (centres undefined) | . | . | . | 0.51 | . | .
CC(C)[C@H](NC(=O)c1cccc(S(=O)(=O)N2CCOCC2)c1)C(=O)Nc1nccs1 | . | . | -11 | -0.01 | . | i
COc1ccc(CN2CCN(C(=O)CC(C)C)CC2)cc1OC | 98 | 96 | -4 | 0.11 | -13 | i
CC1=C(C(=O)OCc2ccccc2)C(c2ccc(C(C)(C)C)cc2)NC(=O)N1CCCCCC(=O)O (centres undefined) | 90 | 85 | 14 | 0.59 | 38 | i
N=c1n(CC(=O)c2ccc([N+](=O)[O-])cc2)c2ccccc2n1Cc1ccccc1Cl | 11 | 13 | 101* | 0.07 | 39 | i
COc1ccc(CN2C(=O)c3ccccc3C2C(=O)NC2CCCCCC2)c(OC)c1 (centres undefined) | . | . | 18 | -0.22 | -100 | i
COc1ccc(C(=O)N/N=C/c2cccc3cccnc23)cc1 | 6 | 4.9* | 97* | -0.27 | . | i
Cc1cccc(-n2c(O)c(C=NCc3ccccn3)c3ccccc3c2=O)c1 | 84 | 89 | 10 | -0.18 | -11 | i
Cc1cc(C)c2c(N)c(C(=O)c3ccccc3)sc2n1 | . | . | . | 0.79 | . | .
CCNC(=S)NC1CC2CCC(C1)N2Cc1ccccc1 (centres undefined) | 95 | 88 | 27 | -0.09 | 30 | i
Cc1ccc(S(=O)(=O)c2c(COC(=O)c3ccccc3Cl)c(-c3ccccc3)nn2C)cc1 | 63 | 70 | 61* | . | -16 | i
O=C(Nc1ccc2c(c1)nc1n2CCSC1)c1ccco1 | 100 | 106 | -5 | -0.68 | . | +
CC1CCc2cc(F)ccc2N1C(=O)c1ccc2c(c1)OCO2 (centres undefined) | 83 | 87 | 10 | -4.9 | -39 | +
CCOC(=O)Nc1ccc2c(c1)ncn2C1CCCCC1 | 103 | 101 | 84* | 0.39 | -6 | i
CCc1ccc(C2CC(c3ccc(C)cc3)Nc3nc(N)nn32)cc1 (centres undefined) | 84 | 95 | -2 | . | . | i
SMILES | HCT116 PTEN-null | bCat KO growth | Lmaj promast | Ins promoter up | Insulin prom inh | Autophagy HCS
Cc1ccc(C)c(S(=O)(=O)NCc2ccc(C(=O)N3CC(C)OC(C)C3)cc2)c1 (centres undefined) | 94 | 103 | -7 | . | 10 | i
O=C(O)C1CC=CCC1C(=O)c1ccccc1 (centres undefined) | 104 | 98 | -2 | -1.1 | 66* | i
CCOc1ccc2nc(NC(=O)Cc3cccs3)sc2c1 | 75 | 84 | 4 | 0.35 | -5 | i
O=C(COc1cccc(Cl)c1)Nc1ccc2c(c1)CCC2 | 96 | 94 | 56* | 0.08 | -15 | i
COc1ccccc1OCCCCNCCO | 93 | 93 | -1 | 0.04 | 22 | i
CCOC(=O)C(=Cc1ccc(-n2cncn2)cc1)C(=O)OCC | . | . | 77* | -0.59 | . | i
CCN1CCN(CC(O)COc2ccc(C(C)=O)cc2)CC1 (centres undefined) | 86 | 99 | 8 | 0.4 | . | i
Cc1ccc2c(C)ccc(O)c2n1 | 55 | 36 | -2 | -1.1 | -12 | i
O=C(COC(=O)Cc1ccc(Cl)cc1Cl)NCCC1=CCCCC1 | 99 | 90 | 54* | -0.08 | 19 | i
O=C1c2ccccc2C(=O)c2c(NCCCN(CCO)CCO)cccc21 | . | . | 100* | 0.54 | -50 | i
c1nc(N2CCCC2)c2[nH]cnc2n1 | 96 | 96 | 24 | 0.15 | 37 | i
COc1ccc(NS(=O)(=O)c2ccc(NC(=O)c3ccc(Br)cc3)cc2)nn1 | . | . | -20 | -0.07 | . | i
Cc1cccc(Cn2ncc(Cl)c(Cl)c2=O)c1 | 2.2* | 2.2* | 62* | -0.56 | . | i
CCCSc1cc(NCCOC(C)=O)c([N+](=O)[O-])c2nonc12 | 89 | 91 | 67* | -0.11 | 5 | i
CC1(C)CC(=O)C(N=Nc2ccc(S(=O)(=O)N3CCOCC3)cc2)=C(O)C1 | . | . | . | 0.92 | . | .
COc1cccc(C(=O)NCCCN2CCN(CCCNC(=O)c3cccc(OC)c3)CC2)c1 | 100 | 93 | -1 | 0.09 | -6 | i
Brc1ccc(Oc2nsnc2N2CCOCC2)cc1 | 90 | 93 | -2 | 3.9* | -57 | i
O=C(c1ccc([N+](=O)[O-])cc1)N1CCSC1c1cccc(Cl)c1 (centres undefined) | . | . | 51* | 0.52 | -8 | i
CC(=O)N1CCN(CC(O)COc2ccc(OCc3ccccc3)cc2)CC1 (centres undefined) | 87 | 78 | 32 | -0.35 | -5 | i
COc1ccccc1NC(=O)Cc1nnc(SCC(=O)Nc2ccccc2F)n1C | . | . | -10 | -0.13 | 0 | i
CN(CC(=O)N1CCCCC1)S(=O)(=O)c1cccc2cccnc12 | 100 | 97 | -7 | 0.02 | 86* | i
C1=CCC(CN2CCNCC2)CC1 (centres undefined) | . | . | -4 | -0.36 | . | i
C/C(=N\NC(=S)NC1CCCCC1)c1ccc(C#N)cc1 | 88 | 86 | 16 | -0.77 | . | +
Cc1ccnc(N/C=C(\C#N)c2nc(-c3cccc(Br)c3)cs2)c1 | 39 | 68 | -1 | . | -12 | +
CCN(CC)CCCN=Cc1c(O)n(Cc2ccccc2)c(=O)c2ccccc12 | 75 | 74 | 99* | 0.54 | 54 | i
Cc1nc2ccc(Cl)cc2c(-c2ccccc2Cl)c1CC(=O)O | 105 | 97 | 24 | -0.87 | 19 | i

Compound activity deposited in PubChem BioAssay by several laboratories.
